Compounds with a hit are over-represented: about 4.1% of the library has one in this group of screens.
DAX1 inh-1 = DAX1 (NR0B1) inhibitors, primary screen, cell-based, HEK293, Gal4-DAX1, luciferase luminescence; Nuclear receptor subfamily 0 group B member 1 (Homo sapiens), P51843; HEK293 Gal4-DAX1 luciferase reporter; inhibition, % at 6.75 µM; actives 0.99% (n = 340,000);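 active = inhibition above the mean over all tested compounds plus 3 SD, cut at about 4.2% in these data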;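 note: inhibition shows as a rise in luminescence from relieved DAX1 repression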
Target sequence (P51843 207-470 limits assumed): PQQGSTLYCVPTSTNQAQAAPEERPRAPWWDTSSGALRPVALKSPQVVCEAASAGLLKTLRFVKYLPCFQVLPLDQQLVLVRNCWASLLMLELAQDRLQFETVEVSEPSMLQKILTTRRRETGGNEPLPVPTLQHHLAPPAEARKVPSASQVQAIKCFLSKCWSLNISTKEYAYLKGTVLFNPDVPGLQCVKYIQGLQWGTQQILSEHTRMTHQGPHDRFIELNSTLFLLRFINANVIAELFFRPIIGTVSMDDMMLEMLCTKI
DAX1 inh-2 = DAX1 (NR0B1) inhibitors on StAR promoter, primary screen, cell-based, luminescence, SF-1 (NR5A1), full-length DAX-1; HEK293T StAR-luciferase reporter, SF-1/DAX-1 repression relief; inhibition, % at 6.8 µM; actives 1.1% (n = 370,000); AID 652010, 2013;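 active = inhibition above the mean over all tested compounds plus 3 SD, cut at about 3.6% in these data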;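 note: higher inhibition means more luminescence from relief of DAX-1 repression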
hgDAF12 agonist = H. glycines DAF-12 receptor agonists, primary screen, cell-based, luminescence, HEK293, GAL4 fusion, UAS-luciferase; Nuclear hormone receptor DAF-12 (Heterodera glycines), GAL4 fusion; activation, % at 6.8 µM; HEK293 GAL4-hgDAF12 UAS-luciferase reporter, agonist luminescence; normalized to butyrate control; actives 1.8% (n = 370,000);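 active = activation above a cutoff set at the mean of all screened compounds plus 3 SD, cut at about 10% in these data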
hcDAF-12 act = H. contortus DAF-12 nuclear receptor activators, primary screen, cell-based, luminescence, HEK293, lit1-tk-luc reporter. actives 1.4% (n = 370,000). activation, % at 6.8 µM. HEK293 hcDAF-12 lit1-tk-luc reporter; 0% DMSO, 100% Δ7-dafachronic acid;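 active = activation above the mean of all tested compounds plus 3 SD, cut at about 5.5% in these data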
ssDAF12 agonist = S. stercoralis DAF-12 nuclear receptor activators, primary screen, cell-based, luminescence, HEK293, GRIP1 co-expression, lit1-tk-luc; HEK293 ssDAF-12/GRIP1 lit1-tk-luc reporter; % of 3 µM dafachronic acid response; activation, % at 6.8 µM; actives 1% (n = 370,000); AID 652126, 2013;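 active = activation above the mean over all tested compounds plus 3 SD, cut at about 0.9% in these data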
LXRb hcDAF ctr = LXR agonists, Gal4 luciferase reporter, confirmation, counter-screen for hcDAF-12 agonist project, cell-based, luminescence, HEK293, H. contortus campaign | shares compounds with hcDAF-12 act | HEK293 Gal4-LXR tk-luc reporter, 24 h; normalized: DMSO 0%, positive control 100% | activation, % at 6.8 µM | 3,400 tested, under 10 active;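 active = mean percent activation of the reporter above a cutoff set as the average over tested compounds plus their standard deviation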
hcDAF12 ag = H. contortus DAF-12 receptor agonists, confirmation, cell-based, luminescence, HEK293, lit1-tk-luc, triplicate. shares compounds with hcDAF-12 act. AID 743032, 2013. activation, % at 6.8 µM. actives 61% (n = 3,400). HEK293 hcDAF-12 lit1-tk-luc reporter; % of Δ7-dafachronic acid response;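 active = mean activation across triplicate tests above the threshold derived from the earlier primary screen, cut at about 5.5% in these data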
Numbers stand for hits; - = inactive; . = no result given.

SMILES	DAX1 inh-1	DAX1 inh-2	hgDAF12 agonist	hcDAF-12 act	ssDAF12 agonist	LXRb hcDAF ctr	hcDAF12 ag
COc1ccc(OCCSc2nnnn2C2CCCCC2)cc1	-	-	-	-	-	.	.
Cc1ccc2nc(N3C(=O)C(O)=C(C(=O)c4ccc(C)o4)C3c3ccco3)sc2c1 (centres undefined)	-	4.1	11	8.1	-	-	-
C#CCN1CC(N(C)CCCO)CS1(=O)=O (centres undefined)	.	-	-	-	-	.	.
O=C(CSc1nc2ccccc2[nH]1)N=Nc1c(O)[nH]c2ccccc12	-	-	-	9.1	-	-	-
N#CC1(c2ccc(NC(=O)c3ccccc3F)cc2)CCCC1	-	-	23.2	6.9	-	-	6.6
Cc1cc2nc(-c3ccccc3)c(CC3CCCCC3)n2c(C)c1Br	.	-	-	6.9	0.9	-	-
O=C(CSc1c[nH]c2ccccc12)NCC1CCCO1 (centres undefined)	-	-	-	9.6	1.5	-	-
O=C1c2ccccc2C(c2nnnn2Cc2ccccc2)N1CCc1ccc(O)cc1 (centres undefined)	.	-	-	-	-	.	.
C[C@H]1[C@H](NC(=O)c2ccc(Cl)c(C(F)(F)F)c2)CC[C@@]23CCCN2C(=O)CCC[C@@H]13	.	.	-	-	-	.	.
Cc1c(C)c2c(C)nn(-c3ccccc3)c2[nH]c1=O	-	-	-	-	-	.	.
CCOc1ccc(C(=O)NCC(=O)Nc2cc(C)ccn2)cc1OCC	-	-	-	-	-	.	.
O=S(=O)(Nc1nc2ccccc2nc1N1CCN(c2ccccn2)CC1)c1ccc(Cl)cc1	-	-	-	-	-	.	.
Cc1ccc(-c2nc3cc(C)c(Br)c(C)n3c2CC2CCCCC2)cc1	.	-	-	7.7	1.7	-	-
O=C(Nc1ccc([N+](=O)[O-])cc1)Nc1ccon1	-	-	-	-	-	.	.
O=C(NCCN1CCC(Cc2ccccc2)CC1)C1CCCN(S(=O)(=O)c2ccc(Br)s2)C1 (centres undefined)	.	-	-	-	-	.	.
Cc1ccc(NC(=O)c2nsc(Cl)c2Cl)cc1	5.8	-	11	13	2.1	-	14
Cc1c(C(=O)NCCc2ccccc2)oc2ccc(S(=O)(=O)N3CCOCC3)cc12	-	-	-	-	-	.	.
O=C(NCCc1c[nH]c2ccccc12)c1cnc2sccn2c1=O	-	-	-	8.6	1.4	-	8.9
COc1cc(CC(=O)Nc2ccc3nc(SC)sc3c2)cc(OC)c1OC	-	-	-	-	-	.	.
Cc1nnc(NC(=O)c2ccc3ccccc3n2)s1	-	4.3	-	7.6	-	-	9.1
Oc1csc(Cc2nc(-c3ccc(Br)cc3)cs2)n1	-	-	12	8.8	-	-	7.6
Nc1cc(=O)[nH]c(SCC(=O)Nc2ccc(F)c(Cl)c2)n1	-	-	-	-	-	.	.
O=C1C(=Cc2ccco2)C(=O)c2ccccc21	-	-	-	7.3	-	-	-

Screening data as filed in PubChem BioAssay.
